The list is not random: actives were taken first. Their share in the collection is about 21%.
Pf growth 96h – P. falciparum growth inhibition at 96 hour, primary screen for plastid delayed-death inhibitors; P. falciparum luciferase reporter growth, 96 h; Potency, µM (series often up to 28.7 µM), hits mostly inhibitors; 320,000 tested, 6.9% active; AID 504834
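96 h incubation, 37 C, 5% CO2, of luciferase-reporter P. falciparum-infected RBCs (2% hematocrit, 0.05% parasitemia final) with test compounds; endpoint luminescence.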
Pf growth 48h – P. falciparum growth inhibition at 48 hours (one generation); P. falciparum luciferase growth in erythrocytes, 48 h; Potency, µM (highest dose often 28.7 µM), actives largely listed as inhibitors; 310,000 tested, 5.9% active
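Growth was read as firefly luciferase luminescence after a 48 h, 37 C, 5% CO2 exposure of compounds to reporter-bearing P. falciparum cultures (0.1% parasitemia, 2% hematocrit final) in Albumax-supplemented RPMI 1640.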
Cycloheximide cs – counter-screen hit for Shiga toxin inhibitors, cycloheximide; cell reporter, cycloheximide protein synthesis inhibition counterscreen; max response, %; 300,000 tested, 12% active; AID 2314; in the data active means max response mostly above about 13%, no sharp cut-off; inactive means mostly below about 14%; further: read at 38.3 µM for the half of the compounds with a filed dose
Shiga toxin inh – Shiga toxin inhibition; Vero cells, Shiga toxin protein synthesis inhibition reporter; inhibition, % at 38.7 µM; 290,000 tested, 9.2% active; in the data active means inhibition mostly above about 28%, no sharp cut-off; inactive means mostly below about 43%
SARS PLP yeast – inhibitors of SARS-CoV papain-like protease in yeast | S. cerevisiae expressing SARS-CoV PLpro, growth rescue | Potency, µM (titrated, usually from 32.9 µM), most hits filed as activators | 330,000 tested, 0.19% active | AID 485353; calls by dose curve; further: nearly all actives have a fitted effect of over 55% in size
NS1 function inh – blocks influenza NS1 protein function | Potency, µM (series often up to 46.1 µM) | 270,000 tested, 0.4% active; calls by dose curve; further: actives are rising curves; nearly all actives have a fitted effect of over 50% in size
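Growth recovery, yeast-based: influenza A NS1 expressed in S. cerevisiae causes slow growth, and suppressors are detected by OD600. The parent strain without NS1 is used as positive control.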
Large screens that a line does not name were inactive. Unless noted, the call rests on the fitted dose curve; in most records, active means well fitted inhibition curve with a large enough effect; inconclusive means small, poorly fitted or top-dose-only effect, or another doubt; inactive means no such curve, though single readings can be large or run the other way.

Clc1ccc(OCc2nc(-c3ccncc3)no2)c(Cl)c1	Pf growth 96h 10.4µM, Cycloheximide cs 63.6, Shiga toxin inh 122.0
Cc1ccc2nsnc2c1NC(=O)c1cncc(Br)c1	none (no result: NS1 function inh)
COc1ccc(-c2nn(-c3ccccc3)cc2/C=N/n2cnnc2)cc1OC	Pf growth 48h inconclusive
CCC(C(=O)Nc1nnc(-c2ccco2)s1)c1ccccc1 (configuration not stated)	Pf growth 96h 12µM
CC(C)N1CC=C(c2c[nH]c3ccccc23)CC1	Pf growth 96h inconclusive, Pf growth 48h 1µM
COc1ccc(-n2nc(C#N)c(Cl)cc2=O)cc1	none (no result: NS1 function inh)
COc1ccc(NC(=O)COc2cccc3c2OC(C)(C)C3)c(OC)c1	Pf growth 96h 10µM, Pf growth 48h inconclusive (no result: Cycloheximide cs, Shiga toxin inh, NS1 function inh)
Cc1ccc(C(=O)NCc2ccccn2)cc1Cl	Cycloheximide cs 25, Shiga toxin inh 36
CCOc1ccc(NC(=O)c2ccc(N3CC4CC(C3)c3cccc(=O)n3C4)c(N)c2)cc1 (configuration not stated)	Pf growth 96h inconclusive
NC(=O)c1c(NC(=O)c2ccccc2C(=O)O)sc2c1CCCC2	none
CCOC(=O)N1CCN=C1SCc1ccc(Cl)c(Cl)c1	Pf growth 96h inconclusive, Pf growth 48h inconclusive (no result: NS1 function inh)
O=C(CCc1ccccc1)Nc1ccc(NC(=O)c2ccco2)cc1	none
CCn1ccc(C(=O)Nc2ncc(C)s2)n1	Cycloheximide cs 27.7, Shiga toxin inh 56.9
COc1ccc(O[C@H]2C=C[C@@H](c3ccccc3)O[C@@H]2CO/N=C(\C)CCN2CCc3nc(-c4ccccc4)c(-c4ccccc4)cc3C2)cc1	Pf growth 96h inconclusive, Pf growth 48h 10µM, NS1 function inh inconclusive
O=[N+]([O-])c1ccccc1S(=O)(=O)NCc1cccnc1	none
Cn1nc(C(=O)NCC2CCCO2)c2ccccc2c1=O (configuration not stated)	none (no result: Pf growth 96h)
COCCN(Cc1nc(-c2ccc(-c3ccccc3)cc2)oc1C)C(C)C	Pf growth 96h inconclusive, Cycloheximide cs 31, Shiga toxin inh 38
COCCCn1c(C)nnc1-c1cnn(-c2ccccc2)c1N	Pf growth 48h inconclusive
Nc1nonc1-c1noc(CCCOc2ccc(Cl)cc2Cl)n1	Pf growth 96h 5.22µM
CC(NC(=O)Cn1cc(Br)c([N+](=O)[O-])n1)c1ccccc1 (configuration not stated)	Pf growth 96h inconclusive, Pf growth 48h inconclusive (no result: Shiga toxin inh)
COc1cc(/C=C/C(=O)O)cc(S(=O)(=O)NCCCC(=O)O)c1OC	none
CC(C)NC(=O)COc1ccccc1C#N	Pf growth 96h inconclusive (no result: NS1 function inh)
Cc1noc(C(=O)Nc2ccc3c(c2)OCO3)c1Cl	Cycloheximide cs 36.8, Shiga toxin inh 78.7
C[C@@H](C(=O)Nc1ccc2c(c1)OCCO2)n1nnc2ccccc2c1=O	Cycloheximide cs 44.9, Shiga toxin inh 106.7
O=C(O)c1ccc(/C=N/NC(=S)NC2CCCCC2)cc1	none
CCCN(C(=O)COc1ccc(Cl)cc1Cl)c1c(N)n(Cc2ccccc2)c(=O)[nH]c1=O	none
Cc1ccc(N(CC(=O)NCC2CCCO2)C(=O)CCC(=O)Nc2ccccn2)cc1 (configuration not stated)	Pf growth 96h 0.59µM (no result: NS1 function inh)
CCNc1nc(NCC)nc(N/N=C/c2ccc(N(C)C)cc2)n1	Pf growth 96h inconclusive, Pf growth 48h 13.1µM (no result: NS1 function inh)
C[C@@]12CCC(=O)C=C1C=C[C@H]1[C@H]3CC[C@](O)(CCC(=O)O)[C@]3(C)CC[C@@H]12	Pf growth 96h 6.42µM, Pf growth 48h inconclusive (no result: Cycloheximide cs, Shiga toxin inh, SARS PLP yeast, NS1 function inh)
Cn1nc(C(=O)Nc2nc3ccccc3[nH]2)c2ccccc2c1=O	Cycloheximide cs 29
CCCCNC(=O)CC1Nc2ccccc2NC1=O (configuration not stated)	none
CCCCc1ccc(NC(=S)NCCN2CCOCC2)cc1	none
Cc1ccc(NC(=O)COC(=O)C2CC(=O)N(Cc3ccccc3)C2)cc1F (configuration not stated)	none
C[C@@H]1C(=O)N(S(=O)(=O)c2ccc([N+](=O)[O-])cc2)[C@H]1c1ccccc1	none (no result: Pf growth 96h, Pf growth 48h, SARS PLP yeast, NS1 function inh)
Cc1ccc(OCC(=O)N/N=C/C=C/c2ccco2)cc1C	none
COCCNC(=S)Nc1cc(OC)c(NC(=O)c2ccco2)cc1OC	Cycloheximide cs 22
Clc1ccc2[nH]c3c(c2c1)CCc1cn[nH]c1-3	Cycloheximide cs 29, Shiga toxin inh 70
Cn1nc(C(F)(F)F)c2cc(C(=O)Nc3ccc(F)c(Cl)c3)sc21	Pf growth 96h 2.08µM, Pf growth 48h 3.29µM
COC(=O)C1=C(c2ccc(Cl)c(C(F)(F)F)c2)C[C@@H]2CC[C@H]1N2C(=O)NCC1CC1	Pf growth 96h 6.57µM, Pf growth 48h 11.7µM (no result: Cycloheximide cs, Shiga toxin inh, NS1 function inh)
CCCN(Cc1nnc(-c2ccccc2Cl)o1)C(=O)c1oc2ccccc2c1C	Pf growth 96h 9.3µM, Pf growth 48h 9.3µM (no result: Cycloheximide cs, Shiga toxin inh, SARS PLP yeast, NS1 function inh)
CC(=O)Nc1cccc(C(=O)/C=C/c2cccs2)c1	Pf growth 96h inconclusive, Cycloheximide cs 54.0, Shiga toxin inh 81.8
CC(=O)c1ccc(NC(=O)CCc2nnc3ccc(N4CCCC4)nn23)cc1	Cycloheximide cs 31.5, Shiga toxin inh 50.2
Nc1cc(-c2ccc(Cl)cc2)nn1S(=O)(=O)c1ccc(Cl)cc1	Pf growth 96h 3.29µM (no result: Pf growth 48h)
COc1ccccc1OCCOC(=O)Nc1ccccc1	Pf growth 96h 8.3µM, Cycloheximide cs 13, Shiga toxin inh 26
O=C(Nc1cccc2cccnc12)c1ccc(Br)o1	Cycloheximide cs 26 (no result: Pf growth 96h)
COC(=O)C1=C(c2ccc(OC(F)(F)F)cc2)C[C@@H]2CC[C@H]1N2C(=O)NC1CC1	Pf growth 96h 5.86µM, Pf growth 48h inconclusive (no result: Cycloheximide cs, Shiga toxin inh, NS1 function inh)
CCOC(=O)c1c(C)[nH]c(C)c1S(=O)(=O)N1CCN(C(=O)c2ccco2)CC1	none
O=C(CN1CCN(C(=O)c2ccco2)CC1)Nc1ccc2c(c1)OCCO2	Cycloheximide cs 27, Shiga toxin inh 91
O=C(CN1CCN(c2ccccc2O)CC1)Nc1ccc2c(c1)OCCCO2	Pf growth 48h 13µM (no result: Cycloheximide cs, Shiga toxin inh, NS1 function inh)
COC(=O)c1cnn(-c2ccc(Cl)cc2)c1/C=N/NC(N)=S	none
Cc1ccc(OCCOC(=O)Nc2ccccc2)cc1	none

Compound activity (PubChem)
